The values that follow come from ChEMBL document CHEMBL3988442, “University of Dundee, Small-Polar-MMV Screening Library” (2021).

About 13,000 (27%) of roughly 48,000 compounds showed an effect of 50% or more. The list shows a part of the results.

The subject of this experiment is Wolbachia pipientis. In words: Anti-Wolbachia Cell-Based Screen. More on the design: scale not given: in the data most compounds retested in dose-response had high values. The following applies: 5 µM. It counts as functional.
Turning to `CN(C)c1ncc2c(n1)CCCC2NC(=O)C1CC1` (configuration not stated), the “Percent Effect” value is 13.73%. The figure for `CC(C)(C)c1n[nH]c(C2CN(CCc3ccncc3)CCO2)n1` (configuration not stated) is 18.66%; for `COCCNC(=O)c1cc(F)ccc1NS(C)(=O)=O` it is -6.492%; for `COc1ccc(F)cc1C(=O)N1CC(c2ccncc2)C1` it is 9.533%. To `Cc1cccc(CN2C[C@@H]3CC[C@H](C2)N(Cc2c(C)noc2C)C3=O)n1` belongs -29.28%; to `Cc1nc2cc(=O)[nH]n2c(C)c1CC(=O)Nc1ccc2ccccc2n1`, -9.33%; to `CNS(=O)(=O)c1ccc(CNC(=O)NCc2cc[nH]n2)cc1`, -14.1%. The figure for `COc1cc(C(=O)NS(=O)(=O)c2ccc(C#N)cc2)ccc1C` is 127.1%. For the compound `CCS(=O)(=O)N1CC(=O)N(CCOc2ccccc2)CC(O)C1` (configuration not stated), the “Percent Effect” value is on record as 118.2%.

For `Cn1cnc(-c2nc(C(=O)NCC3CCCO3)c3ccccn23)c1` (configuration not stated), the “Percent Effect” value is -2.484%.

Regarding `COc1ccc(NC(=O)C2CC(=O)N(C)C2)cn1` (configuration not stated), the “Percent Effect” value is 112.1%.

With `O=C(O)c1ccccc1CN1CCC2(Cc3ccccc3CNC2=O)C1` (configuration not stated), the “Percent Effect” value came to 101.8%. To `CCn1ncc2c1C(COC)N(C(=O)c1cscn1)CC2.O=C(O)C(F)(F)F` (configuration not stated) belongs 99.84%; to `CN(CCc1ccccn1)C(=O)c1cnn(-c2ccccc2F)c1N`, 110.9%; to `Cc1ccc(Cl)cc1N1CCC(CNC(=O)CCn2ccnn2)C1` (configuration not stated), 3.758%.

Turning to `Cc1ccc(NCc2cccc3cn[nH]c23)cc1OC1CCOC1` (configuration not stated), the “Percent Effect” value is listed as 0.01014%. The figure for `CC(C)c1nc(CNC2CCCN(c3cccnn3)C2)no1` (configuration not stated) is 9.914%; for `Cc1ccc(CN2C[C@H]3C(=O)N(CC4CC4)C[C@@]3(C(=O)O)C2)c(F)c1F` it is 26.68%.

Turning to `Cc1nc(CN(C)C2CCN(CC(=O)N3CCOCC3)C2)no1` (configuration not stated), the “Percent Effect” value came to -5.301%. To `CC(C)(C)c1cnc(CN2CCCS(=O)(=O)CC2)o1` belongs -0.7322%; to `CCOc1ccc(CNC(=O)N(C)Cc2ncnn2C)cc1C`, 11.45%; to `COc1ccccc1NC(=O)NCC(O)c1ccc(F)cc1F` (configuration not stated), 114.6%. The figure for `CCN(C)C(=O)c1cccc(C(=O)N(C)Cc2cccc(O)c2)c1` is 101.4%; for `COc1ncccc1C(=O)N1CC(c2nc(-c3ccccn3)no2)C1` it is -3.614%. To `CCS(=O)(=O)N1CCCC2(COCCN(c3nncs3)C2)C1` (configuration not stated) belongs -5.345%; to `Cc1cnc(N2CCc3ncnc(N4CCN(C)CC4)c3CC2)nc1.O=C(O)C(F)(F)F`, -5.23%. On to `CN1C[C@@H](C(=O)NC2CC2)[C@@]2(COc3ccc(F)cc3C2=O)C1`, for which the “Percent Effect” value is on record as 74.8%. To `O=C(c1ccncc1F)N1CCCC1c1nc(-c2ccccc2)n[nH]1` (configuration not stated) belongs 0.33%; to `CCC1(C(=O)O)CCCN(C(=O)c2ccc(N3CCN(C)CC3)cc2)C1` (configuration not stated), 4.53%; to `Cc1ccc(NC(=O)N2CC[C@@H](O)C2)c(-c2nc(C3CC3)no2)c1`, 101.9%. To `CS(=O)(=O)NC[C@]12COC[C@H]1CN(C(=O)c1ccncn1)C2` belongs 0.7032%. For the compound `Cc1nc(-c2ccc(CC(=O)N3CCN(C(=O)C4CC4)CC3)cc2)cs1`, the “Percent Effect” value is given as 16.03%. To `CC(C)N1CCC(NCc2cccnc2N(C)C)CC1` belongs 4.897%; to `CCCS(=O)(=O)N1CCN(Cc2ccco2)CC1.O=C(O)C(=O)O`, 120.3%; to `Cc1nc(N2CCN(C(=O)c3ccc(O)cc3)CC2)c2cnn(C)c2n1`, 3.35%. The figure for `COc1ccccc1NC(=O)c1[nH]nc(C(C)C)c1Br` is -4.147%; for `O=C(Cc1cccc(F)c1)N1CCc2ncnc(N3CCCC3)c2CC1` it is -1.475%. To `CCn1nc2c(cc1=O)CN(CC(=O)Nc1nccs1)CC2` belongs -22.28%; to `O=C(NCc1cc(-c2ccccc2)no1)NCC1CCCO1` (configuration not stated), 63.77%; to `CC(c1ccon1)N(C)C(=O)C1CCN(C(=O)C2CCC2)CC1` (configuration not stated), -1.254%.

As to `CCN(CC)c1ccc(CNC(=O)c2ccccn2)cn1`, the “Percent Effect” value was 19.52%.

On to `COc1cccc(-c2cc(NCCO)nc3[nH]ccc23)n1`, for which the “Percent Effect” value is recorded as 17.98%. The figure for `CC1CN(Cc2noc(C3CC3)n2)CCN1Cc1nccn1C` (configuration not stated) is -7.382%; for `CCS(=O)(=O)N1CCC2(CCCN(Cc3cc(OC)ccc3F)C2)C1` (configuration not stated) it is -8.238%; for `COC(=O)N(C)CCCC(=O)Nc1[nH]nc(-c2ccncc2)c1C` it is -7.715%. The figure for `O=C(c1cc(C2CC2)on1)N1CCC(Oc2ncccc2Cl)CC1` is 9.581%; for `COCC1CN(C(=O)c2cccn2C)Cc2c1cnn2CC1CC1.O=C(O)C(F)(F)F` (configuration not stated) it is 4.422%. To `Nc1cc(N2CCCC2c2cnccn2)ncn1` (configuration not stated) belongs -4.526%. On to `CC(CC(=O)O)CC(=O)Nc1sc2c(c1C(N)=O)CCc1ccccc1-2` (configuration not stated), for which the “Percent Effect” value stood at 127.8%. The figure for `CSCCC(NC(N)=O)C(=O)NCc1ccc(-n2cccn2)cc1` (configuration not stated) is -16.66%; for `CN(C)CCOCC1CN(Cc2ccccn2)Cc2nnn(C)c21.O=C(O)C(F)(F)F.O=C(O)C(F)(F)F.O=C(O)C(F)(F)F` (configuration not stated) it is 99.25%; for `CC(C)CNC(=O)COc1cccc[n+]1[O-]` it is -1.693%. On to `O=C(N1CCOCC1)N1CCc2ncnc(NC3CC3)c2CC1`, for which the “Percent Effect” value was determined as 0.5236%.

On to `O=S(=O)(C1CC1)N1CCC2(COCc3cnc(-c4cccnc4)nc32)C1` (configuration not stated), for which the “Percent Effect” value turned out to be 112.6%. Turning to `O=C(c1ccc(O)c(Cl)c1)N1CCC(c2n[nH]c(C3CC3)n2)CC1`, the “Percent Effect” value is recorded as 7.915%. To `Cc1cc(=O)n2nc(Oc3ccc(C#N)cc3Cl)sc2n1` belongs 80.29%; to `O=C(O)C1c2nc[nH]c2CCN1Cc1cc(-c2ccccc2)no1` (configuration not stated), -8.907%. The figure for `O=C(NCC1CCCO1)c1nc2c(s1)CCCN2Cc1ccccc1` (configuration not stated) is 98.1%; for `O=C(O)C(c1ccc2c(c1)OCCO2)N1CCC(N2CCOCC2)CC1` (configuration not stated) it is 10.3%. With `Cc1ccc(=O)n(CC(=O)N2CCCC(c3nc(C)c(C)s3)C2)n1` (configuration not stated), the “Percent Effect” value is on record as -3.398%.

Regarding `CN(CCO)c1ncc(-c2ccc(NC(=O)[C@@H]3CCCCN3)cc2)cn1`, the “Percent Effect” value stood at 112.4%. The figure for `CC(C)N1CCO[C@@H]2CN(C(=O)NCc3ccccc3)CC[C@@H]2C1.O=C(O)C(F)(F)F` is 99.72%; for `CCN(CCN1CCCCCC1)C(=O)c1cnc(-c2cccnc2)nc1` it is -4.892%. To `O=C(NCc1ccc2nonc2c1)C1CCN(C(=O)C2CCC2)CC1` belongs 6.946%; to `COc1ccc(C(=O)C2CCCN(c3cnccn3)C2)c(C)c1` (configuration not stated), -36.51%.

For `CN1CCN(Cc2cn3c(n2)CN(CC2CC2)CC3)CC1`, the “Percent Effect” value is 0.4207%.

Regarding `Fc1cnc(N2CCCn3cnc(COc4cccnc4)c3C2)nc1.O=C(O)C(F)(F)F`, the “Percent Effect” value came to 88.73%.

For `CC(NC(=O)c1cc2n(n1)CCCN(C(C)C)C2)c1cn2ccsc2n1` (configuration not stated), the “Percent Effect” value is 13.56%. With `CNC(=O)c1nc2c(s1)CCN(C(=O)c1ccccc1)CC2`, the “Percent Effect” value is -10.92%. To `O=C(c1cccc2c1OCO2)N1CCCC(n2cccn2)C1` (configuration not stated) belongs 2.187%. The figure for `CCN(c1ccc(C(=O)N2CCC(C)CC2)cc1)S(=O)(=O)CC` is 137.9%; for `COc1ccc(Cc2noc(C3=NN(C)C(=O)CC3)n2)cc1OC` it is -17.82%.
